Shown is part of a subset that was picked to be rich in hits.
Shiga toxin inh – Shiga toxin inhibition; AID 2315; 290,000 compounds, 9.2% hits; Vero cells, Shiga toxin protein synthesis inhibition reporter; inhibition, % at 38.7 µM; in the data active means inhibition mostly above about 28%, no sharp cut-off; inactive means mostly below about 43%
LmPK inhibitor – blocks Leishmania mexicana pyruvate kinase activity. Potency, µM (titrated, usually from 57.5 µM), hits mostly inhibitors. 290,000 compounds, 0.37% hits. purified LmPK, Kinase-Glo ATP luminescence, 1 h
Target sequence (Q27686 whole entry, looked up): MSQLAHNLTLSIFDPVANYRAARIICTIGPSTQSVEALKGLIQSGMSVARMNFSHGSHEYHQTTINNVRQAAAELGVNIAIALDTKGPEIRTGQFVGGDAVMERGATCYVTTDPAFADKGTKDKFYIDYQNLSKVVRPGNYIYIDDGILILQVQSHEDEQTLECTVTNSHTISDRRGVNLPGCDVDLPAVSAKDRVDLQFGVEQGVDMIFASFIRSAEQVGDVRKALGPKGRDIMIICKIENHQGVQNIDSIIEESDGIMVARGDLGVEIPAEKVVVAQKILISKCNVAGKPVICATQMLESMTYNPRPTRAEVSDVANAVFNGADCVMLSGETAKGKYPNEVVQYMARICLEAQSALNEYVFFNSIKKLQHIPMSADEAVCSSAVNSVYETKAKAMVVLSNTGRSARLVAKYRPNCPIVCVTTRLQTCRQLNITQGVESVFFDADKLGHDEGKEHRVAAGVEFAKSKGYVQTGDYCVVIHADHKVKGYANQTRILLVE
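Pyruvate kinase activity monitored as ATP production (luciferase luminescence). Conditions: 0.1 nM enzyme, 0.5 mM PEP, 0.1 mM ADP, 1 h, RT; normalized against uninhibited and no-enzyme wells.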
CHX counter – counter-screen hit for Shiga toxin inhibitors, cycloheximide; 300,000 compounds, 12% hits; cell reporter, cycloheximide protein synthesis inhibition counterscreen; max response, %; AID 2314; in the data active means max response mostly above about 13%, no sharp cut-off; inactive means mostly below about 14%; further: read at 38.3 µM for the half of the compounds with a filed dose
NS1 function inh – inhibitors of influenza NS1 protein function; Potency, µM (titrated, usually from 46.1 µM); 270,000 compounds, 0.4% hits; AID 2326; calls by dose curve; further: actives are rising curves; nearly all actives have a fitted effect of over 50% in size
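OD600 was taken as the measure of yeast growth restored by compound in an NS1-expressing S. cerevisiae strain. Cells had been washed out of glucose medium and diluted 1:100 into galactose -URA medium, pH 6.0.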
SARS PLpro yeast – blocks SARS-CoV papain-like protease in a yeast assay; Potency, µM (titrated, usually from 32.9 µM), hits mostly activators; AID 485353; 330,000 compounds, 0.19% hits; S. cerevisiae expressing SARS-CoV PLpro, growth rescue; calls by dose curve; further: nearly all actives have a fitted effect of over 55% in size
TbPYK inhibitor – blocks Trypanosoma brucei pyruvate kinase | Q57TT1 | TbPYK enzyme, Kinase-Glo Plus ATP luminescence, 45 min | Potency, µM (highest dose often 76.8 µM), most hits filed as inhibitors | 410,000 compounds, 0.12% hits; further: nearly all actives have a fitted effect of over 50% in size
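T. brucei PYK with substrate was exposed to pin-transferred compounds across a concentration series, then started with 130 uM ADP (final). After 45 min at room temperature, Kinase-Glo Plus luminescence was read, normalized and curve-fitted.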
Each line names hits and unclear results; the compound was inactive in the other large screens. Unless noted, the call rests on the fitted dose curve; in most records, active means well fitted curve in the direction sought with a large enough effect; inconclusive means small, poorly fitted or top-dose-only effect, or another doubt; inactive means no such curve, though single readings can be large; an effect the other way counts as inactive or inconclusive.

Cc1ccc(C(=O)N/N=C/c2nc3ccccc3n2C)cc1	TbPYK inhibitor inconclusive
COc1ccc(NC(=O)N2CCCC(c3nc(-c4ccc(OC)cc4)no3)C2)cc1 (centres undefined)	CHX counter 40
Cc1cc(N2CCN(C)CC2)nc2ccc(NC(=O)c3ccccc3F)cc12	Shiga toxin inh 72, CHX counter 37 (no result: NS1 function inh)
Cc1cc(C)cc(Cn2ncc(Cl)c(Cl)c2=O)c1	CHX counter 36
Cc1cccc(C(=O)Nc2cccc(C(=O)Nc3cc(C)ccn3)c2)c1	CHX counter 8.5
COC(=O)c1sccc1S(=O)(=O)N(CC(=O)NCc1ccc(C)cc1)c1ccccc1	none (no result: Shiga toxin inh, LmPK inhibitor, CHX counter, NS1 function inh, SARS PLpro yeast)
CSc1nc(-c2cccs2)c(C#N)c(=O)[nH]1	CHX counter 8.9
COC(=O)c1ccccc1NC(=O)c1cc(C2CC2)on1	none
C=CCNc1nc(Nc2ccc(OC)cc2OC)nc(OCC)n1	none
CC1=C(C(=O)N2CCOCC2)CC(CC(=O)NCc2ccco2)C(=O)N1Cc1ccc(C(C)(C)C)cc1 (centres undefined)	none (no result: Shiga toxin inh, LmPK inhibitor, CHX counter, NS1 function inh, SARS PLpro yeast)
CCCCNC(=O)COc1ccccc1[N+](=O)[O-]	Shiga toxin inh 77, CHX counter 25
C[C@H](NC(=O)C1CCN(S(=O)(=O)c2ccccc2)CC1)C(=O)NC1CC1	none (no result: Shiga toxin inh, LmPK inhibitor, CHX counter, NS1 function inh, SARS PLpro yeast)
Cn1c(SCc2ccc3c(c2)OCO3)nnc1-c1ccccc1	Shiga toxin inh 22, CHX counter 15
CCOC(=O)c1sc(=NC(=O)/C=C/c2ccccc2)n(C)c1C	Shiga toxin inh 68, CHX counter 38 (no result: NS1 function inh)
Brc1cc2c(cc1-c1nc3ccccc3s1)OCO2	Shiga toxin inh 65, CHX counter 33
COc1cc(/C=C2\SC(c3ccc(C)cc3)=NC2=O)ccc1O	Shiga toxin inh 52, LmPK inhibitor 28µM, CHX counter 23, TbPYK inhibitor inconclusive
C(=C\c1nc(-c2ccccc2)no1)/c1ccccc1	Shiga toxin inh 47.8, CHX counter 29.7
O=C(COC(=O)/C=C/c1ccc(F)cc1)NCC1CCCO1 (centres undefined)	none (no result: Shiga toxin inh, LmPK inhibitor, CHX counter, NS1 function inh)
C/C(=N\NC(=O)c1ccc(Cl)cc1)c1cccc(NC(=O)C(C)C)c1	CHX counter 17
Cc1cccc(NC(=O)CCSc2ccccc2)c1C	CHX counter 12.3
COC(=O)Cc1ccc(NC(=O)c2ccccc2Cl)cc1	CHX counter 28
COc1cc(NCC(=O)Nc2cccc(S(=O)(=O)N3CCCCC3)c2)cc(OC)c1OC	none (no result: Shiga toxin inh, LmPK inhibitor, CHX counter, NS1 function inh)
S=C(Nc1ccc2c(c1)OCO2)N1CCN(Cc2ccco2)CC1	Shiga toxin inh 28.0, CHX counter 20.1
COc1ccc(OC)c(NC(=O)C(=O)N/N=C(\C)CC(=O)Nc2ccc(Cl)cn2)c1	none
C/C(CC(=O)Nc1ccc(N(C)C)cc1)=N\NC(=O)c1ccc(C(C)(C)C)cc1	none
COC(=O)c1sc2cccc(F)c2c1S(=O)(=O)NCc1ccccc1Cl	none (no result: Shiga toxin inh, LmPK inhibitor, CHX counter, NS1 function inh, SARS PLpro yeast)
COc1ccc(-c2coc3cc(O)cc(O)c3c2=O)cc1	Shiga toxin inh 93, CHX counter 50
CCCCCCCCCCCCCC[N+](C)(C)Cc1ccccc1	none (no result: Shiga toxin inh, LmPK inhibitor, CHX counter, NS1 function inh, SARS PLpro yeast)
Cc1oc2ccc(OCc3ccc(Cl)cc3)cc2c1C(=O)O	Shiga toxin inh 87, CHX counter 27
Cc1nn(C)c(C(=O)N/N=C/c2cccnc2)c1Br	none
O=C1/C(=C/c2ccc(O)cc2)CCc2ccc([N+](=O)[O-])cc21	none
O=C(O)c1ccc(N/N=C/c2ccc(C(F)(F)F)cc2)cc1	none (no result: NS1 function inh)
COc1ccc(OC)c(C(=O)c2nc3c(n2O)CCCCC3)c1	none
N/C(=N\OC(=O)CCC1CCCC1)c1ccc(Br)cc1	none
O=C(NC(=S)Nc1ccc(Cl)cn1)C(c1ccccc1)c1ccccc1	none
O=C(Nc1ccc(Cl)cn1)c1ccc(COCC(F)(F)C(F)F)o1	Shiga toxin inh 67, CHX counter 18
CC(C)(C)c1ccc(/C=C/C(=O)Nc2ccncc2)cc1	Shiga toxin inh 67, CHX counter 53, SARS PLpro yeast inconclusive
CC(C)(C)c1cc(C(=O)Nc2ccccc2)ccn1	CHX counter 25
COC(=O)N/N=C(\C)c1ccc(-n2ccnc2)cc1	none (no result: NS1 function inh)
O=C(Nc1cccnc1)c1ccc(-c2ccc(Cl)cc2)o1	Shiga toxin inh 73, CHX counter 66 (no result: NS1 function inh)
O=C1c2ccccc2NC(c2ccccn2)N1c1ccc(Cl)cc1 (centres undefined)	Shiga toxin inh 71, CHX counter 31
CC(Oc1ccc2c3c(c(=O)oc2c1)CCC3)C(=O)NC1CCN(Cc2ccccc2)CC1 (centres undefined)	none
Nc1ccc(CNc2ncn[nH]2)cc1	none
Cc1ccc(S(=O)(=O)Nc2c(C)nc3nc(C)[nH]n3c2=O)c(C)c1	none
Cc1ccc(-n2c(C)cc(C(=O)COC(=O)c3ccc[nH]c3=O)c2C)cc1C	Shiga toxin inh 67, CHX counter 27
CCCCCn1nc(C)c(/C=N/NC(=O)c2ccoc2C)c1C	Shiga toxin inh 68, LmPK inhibitor inconclusive, CHX counter 40
CC(C)(C)c1ccc(OCc2ccc(C(=O)N/N=C/c3ccc(O)c(O)c3)cc2)cc1	Shiga toxin inh 64, CHX counter 18 (no result: NS1 function inh)
COc1cc2c(cc1OC)C(C)N(S(=O)(=O)c1cn(C)c(C)n1)CC2 (centres undefined)	none
CC1(/[N+]([O-])=C\c2ccccc2F)CCCCC1=O (centres undefined)	none
Brc1ccccc1-n1nnc(-c2cccnc2)n1	CHX counter 29
O=c1c(-c2ccc(O)cc2)coc2cc(O)cc(O)c12	Shiga toxin inh 112, CHX counter 31
Cc1ccccc1-c1nnn(CC(=O)Nc2ccc3c(c2)OCO3)n1	none
Cc1ccc(Cl)cc1N1CCN(C(=O)c2ccc3nc(N4CCC(C)CC4)sc3c2)CC1	none (no result: Shiga toxin inh, LmPK inhibitor, CHX counter, NS1 function inh, SARS PLpro yeast)
Cc1cccc(NC(=O)NC(=O)c2ccccc2)n1	Shiga toxin inh 74 (no result: NS1 function inh)
Cc1ccc(C=NNc2ccc([N+](=O)[O-])cn2)cc1	none (no result: Shiga toxin inh, LmPK inhibitor, CHX counter, NS1 function inh, SARS PLpro yeast)
N#C/C(=N/Nc1ccc([N+](=O)[O-])cc1)C(=N)N1CCCCC1	Shiga toxin inh 104, CHX counter 31 (no result: NS1 function inh)
Cc1cccc(N2CCN(c3ccc(C(=O)O)cc3NC(=O)c3cccc(Cl)c3)CC2C)c1 (centres undefined)	none (no result: Shiga toxin inh, LmPK inhibitor, CHX counter, NS1 function inh, SARS PLpro yeast)
Cc1cccc(NC(=O)c2ccc(S(=O)(=O)N3CC(C)OC(C)C3)cc2)n1 (centres undefined)	none (no result: Shiga toxin inh, LmPK inhibitor, CHX counter, NS1 function inh)
O=C1C=C(O)CC(c2ccc(Cl)cc2)C1 (centres undefined)	NS1 function inh inconclusive
COc1cc(NC(=O)C/C(C)=N/NC(=O)c2cccc(O)c2)c(OC)cc1Cl	Shiga toxin inh 129, CHX counter 30
CC(=O)Nc1nc(COc2ccccc2)cs1	Shiga toxin inh 64, CHX counter 44
Cc1ccc(OCC(=O)Nc2cccc(O)c2)cc1C	Shiga toxin inh 78.6, CHX counter 40.3, SARS PLpro yeast inconclusive
O=C(/C=C/c1c(Cl)nc2ccccn12)Nc1ccc(F)cc1	CHX counter 14.8 (no result: NS1 function inh)
CC1CCC/C(=C(\C#N)c2nc(-c3cc4ccccc4oc3=O)cs2)C1 (centres undefined)	Shiga toxin inh 89.0, CHX counter 51.0
CSc1cccc(CN2CCCC(C(=O)Nc3cccc(-n4cccn4)c3)C2)c1 (centres undefined)	none
COC(=O)c1ccc(/C=C/C(=O)c2ccc(OC)cc2)cc1	CHX counter 25

Source: PubChem BioAssay (National Center for Advancing Translational Sciences (NCATS))
